The source of these data is PubChem BioAssay (NCATS).

Several values for one entry are separate records, joined by “and”; a condition that tells them apart may be missing. Equal entries are not always repeated. Inconclusive results are not listed. Activity calls are given as the source filed them. Calls come from the whole dose curve; as a rule, active = well fitted cell-killing curve with a large enough effect; inconclusive = small, poorly fitted or top-dose-only effect; inactive = flat fitted curve, though single readings scatter.
Potency is the fitted concentration of half-maximal effect.

A short description of this assay: Cellular viability qHTS for adrenocortical cancer (ACC) cell line NCI-H295R (AID 1963990).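 For activity change, negative = viability loss: 0% = DMSO only wells and -100% = full killing with cytotoxic reference compound.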 Note: nearly all actives have a fitted effect of over 60% in size. To be noted: CellTiter-Glo ATP luminescence, 48 h; series mostly up to 46.1 µM. The method in brief:
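Adrenocortical carcinoma cells, suspended at 300 000 cells/mL in serum-free DMEM plus ITS, rested overnight before pin transfer of compound. After two days' incubation, ATP-dependent luminescence was recorded and curve-fitted.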
On the technique in general: qHTS replaces the single test concentration by a dilution series.
In the case of `Nc1nc(=S)c2[nH]cnc2[nH]1`, the Potency is 731 nM (active) and 1.12 µM (active).
On the same count and under the same terms, the result for `NCCCC(O)(P(=O)(O)O)P(=O)(O)O` reads “inactive”; that for `CN(C)c1ccc(-c2nc3ncc(Cl)c(N4CCN(CC(=O)Nc5nccs5)CC4)c3[nH]2)cc1`, “inactive”.
As to `Cn1cc(C2=C(c3c4n(c5ccccc35)CCC(CN)C4)C(=O)NC2=O)c2ccccc21` (configuration not stated), the activity change, negative = viability loss is -2.33% [at 9.17 µM] (inactive).
Consider `CNC(=O)c1c(-c2ccc(F)cc2)oc2cc(N(CCO)S(C)(=O)=O)c(C3CC3)cc12`, for which the Potency entry was “inactive”.
Still for that read-out and setting: in the case of `CNC(=O)c1cc(Oc2ccc(NC(=O)Nc3ccc(Cl)c(C(F)(F)F)c3)c(F)c2)ccn1` it was 7.08 µM (active); in that of `CCC(C(=O)O)C1CCC(C)C(C(C)C(O)C(C)C(=O)C(CC)C2OC3(C=CC(O)[C@@]4(CC[C@](C)(C5CC[C@@](O)(CC)C(C)O5)O4)O3)C(C)CC2C)O1` (some centres not stated), 0.708 µM (active); in that of `CC1(C)CCC(CN2CCN(c3ccc(C(=O)NS(=O)(=O)c4ccc(NCC5CCOCC5)c([N+](=O)[O-])c4)c(Oc4cnc5[nH]ccc5c4)c3)CC2)=C(c2ccc(Cl)cc2)C1`, “inactive”.
The same measure, in the same setting: in the case of `Cc1cccc(Nc2nc(N[C@@H]3CCCC[C@H]3N)ncc2C(N)=O)c1` it was 28.2 µM (active).
Still for that read-out and setting: in the case of `CNC(=O)c1cc(Oc2ccc(NC(=O)Nc3ccc(Cl)c(C(F)(F)F)c3)cc2)ccn1` it was 11.2 µM (active) and 10.3 µM (active).
Turning to `CN1CCN(c2cc(C(=O)Nc3ccc4c(c3)-c3c(c(C(N)=O)nn3-c3ccc(F)cc3)CC4)c(Cl)cn2)CC1`, the Potency was 25.1 µM (active).
For `O=C(CN1C(=O)C2(CCCC2)NC[C@H]1c1cc(F)cc(F)c1)Nc1ccc2c(c1)C[C@@]1(C2)C(=O)Nc2ncccc21`, the Potency entry was “inactive”.
